The source of these data is PubChem BioAssay AID463173 (ICCB-Longwood Screening Facility, Harvard Medical School, 2010).

Out of some 52,000 compounds screened, about 1,700 (3.3%) were called active. Rule as the data show it: active = survival mostly below about 52% (no sharp cut-off); inactive = mostly above about 56%. The entries come from a sample that favours actives as a whole.

For this assay, the system named is Wild type. Description: growth inhibition of S. aureus wild type versus tarO mutant, primary screen, teichoic acid synthesis inhibitors, RN4220, OD600 (AID 463173). Particulars: S. aureus RN4220 wild type/DeltatarO growth, OD600, 18 h, hits give low values, screened at 18.75 µg/mL (by protocol).
Consider `Cc1cc(C)n(C(=O)CCCC(=O)O)n1`, for which the survival was 96% (inactive).

On to `CCn1nc(C)c2c(-c3ccccc3)cc(=O)n(C(C)C(=O)NCc3ccc(C)cc3)c21` (centres undefined), for which the survival was 127% (inactive).

`COc1cc(CN(CC2CCCO2)C(=O)c2ccc(F)cc2)cc(OC)c1OC` (centres undefined): the survival was 86% (inactive).

In the case of `CCOC(=O)Cn1c(=O)n(-c2ccccc2OC)c2nc(-c3ccccc3)nc(C(N)=O)c21`, the survival is -3% (active).

Take `O=C(O)c1ccc2c(c1)C(=O)NC2=O`: the survival was 113% (inactive).

In the case of `CC(=O)OC(COc1ccccc1)Cn1cnc2cc(C)c(C)cc21` (centres undefined), the survival was 125% (inactive).

On to `CC1=C(C(=O)Nc2ccccc2)C(c2ccc(Br)cc2)n2nc(CCCO)nc2N1` (centres undefined), for which the survival is 79% (inactive).

Turning to `Cc1ccc(C2Nc3cc(C)c(C)cc3-n3c(-c4ccccc4)c4c(=O)n(C)c(=O)n(C)c4c32)o1` (centres undefined), the survival is 77% (inactive).

Take `CCOC(=O)c1c(C(=O)CSc2ncc(-c3ccc(F)cc3)n2Cc2ccco2)sc2c1CCCC2`: the survival was 116% (inactive).

Take `COc1cc(OC)c(NC(=O)Cn2cnc3c(nc4n3CCCCC4)c2=O)cc1Cl`: the survival is 59% (inactive).

As for `CCc1cccc(C)c1NC(=O)CN1CCCN(Cc2ccc(C)cc2)S1(=O)=O`, the survival is 0% (active).

In the case of `O=C1N(Cc2ccccc2Cl)c2ccccc2C1(O)c1c[nH]c2ccccc12` (centres undefined), the survival is 84% (inactive).

For the compound `COc1cccc(-c2cc(C(=O)Nc3cc(OC)c(OC)c(OC)c3)on2)c1`, the survival is 69% (inactive).

In the case of `O=C(NCCCN1CCN(c2ccccc2)CC1)c1nnc(Cc2ccc(F)cc2)o1`, the survival is 98% (inactive).

For the compound `COCCNC(=O)C(=O)NCC(c1ccc2c(c1)OCO2)N1CCOCC1` (centres undefined), the survival was -3% (active).

With `Cc1ccc(NC(=O)CN2C(=O)COc3ccc(S(=O)(=O)N4CCCCC4)cc32)cc1N(C)C`, the survival was 106% (inactive).

As for `CC1=C(C(=O)Nc2cccc(C(F)(F)F)c2)C2(CCCCC2)OC1=O`, the survival was 88% (inactive).

On to `CC(=O)N1c2c(cc(Br)cc2S(=O)(=O)NCc2ccccc2Cl)CC1C` (centres undefined), for which the survival is 73% (inactive).

As to `Cc1ccc(CNC(=O)C2CCN(Cc3nc(-c4cccc(Br)c4)oc3C)CC2)cc1`, the survival was 75% (inactive).

As for `COC(=O)C1=C(c2ccccc2)c2ccccc2S(=O)(=O)N1CC(=O)Nc1cc(C)ccc1C`, the survival is 77% (inactive).

`COC(=O)c1c(NC(=O)COc2ccc(Cl)cc2C)sc2c1CCCCC2`: the survival is 83% (inactive).

Consider `CC(=O)Nc1c(C)nn(-c2ccccc2)c1N1CCC(C(=O)NCc2ccc(F)cc2)CC1`, for which the survival is -3% (active).

Turning to `COC(=O)C(C)Sc1nc2c([nH]c3ccccc32)c(=O)n1-c1ccc(OC)cc1` (centres undefined), the survival is 75% (inactive).

For the compound `CCOC(=O)C1CCN(C(c2ccccc2OC)c2c(O)cc(C)n(CCOC)c2=O)CC1` (centres undefined), the survival was 70% (inactive).

In the case of `CCOC(=O)C1CCN(C(=O)c2ccc(C)cc2)CC1`, the survival was 93% (inactive).

With `Cc1c2cnn(-c3ccccc3)c(=O)c2c(C)n1C(C)C(=O)NCc1cccc(Br)c1` (centres undefined), the survival was 71% (inactive).

Turning to `CCOc1cc(CNC(=O)C2CCN(c3nc4ccccc4[nH]3)CC2)cc(OCC)c1OCC`, the survival was -3% (active).

Turning to `CCOCCCNC(=O)C(c1ccc(OC)cc1)N(Cc1ccc2c(c1)OCO2)C(=O)c1ccc(NC(C)=O)cc1` (centres undefined), the survival was 69% (inactive).

With `COc1ccc2c(c1)CCc1c(C(=O)Nc3c(C)nn(Cc4ccc(C)cc4)c3C)noc1-2`, the survival was 16% (active).

As to `CCOc1ccc(NC(=O)CSc2nnc3c(C)cc4ccccc4n23)cc1`, the survival was 132% (inactive).

Turning to `CC(C)c1ccc(NC(=O)c2cc3c(=O)oc4ccccc4c3s2)cc1`, the survival is 87% (inactive).

Take `Cc1ccc(C(=O)COC(=O)c2cccc(NC(=O)c3ccc(Cl)cc3Cl)c2)cc1`: the survival is 81% (inactive).

`O=C(CSc1nc2c(c(=O)[nH]1)CN(Cc1ccc3c(c1)OCO3)CC2)Nc1ccccc1Cl`: the survival is 81% (inactive).

Turning to `COc1ccc(Cn2ccnc2SCC(=O)NCc2ccco2)cc1`, the survival is 70% (inactive).

On to `COC(=O)c1c(C)oc2c1cc(NS(=O)(=O)c1c(C)cc(C)cc1C)c1ccccc12`, for which the survival was 25% (active).

Consider `COc1ccc(-c2nc3scc(CCNS(=O)(=O)c4ccccc4F)n3n2)cc1`, for which the survival was 57% (inactive).

Regarding `O=C(NCCc1ccccc1)c1cc(-c2cccc(Cl)c2)on1`, the survival is 87% (inactive).

Regarding `Cc1ccc(Sc2ccc(N3CCCC(C(=O)Nc4ccc(Cl)cc4)C3)nn2)cc1` (centres undefined), the survival was 71% (inactive).

Turning to `O=C(NCCCN1CCCCC1)c1cc(Sc2ccc(Cl)cc2)nc2ccccc12`, the survival was -1% (active).

For the compound `O=C(N/N=C1/SCC(=O)N1Cc1ccco1)c1ccccc1F`, the survival is 97% (inactive).

Turning to `Cc1cc(C)cc(NC(=O)CCCc2nnc3n(CC(C)C)c(=O)c4sccc4n23)c1`, the survival was 97% (inactive).

Regarding `COc1ccc2c(c1)c(CC(=O)Nc1cccc(F)c1C)c(C)n2C(=O)c1ccc(Cl)cc1`, the survival is 152% (inactive).

Regarding `Cc1cccc(C(=O)Nc2nnc(S(=O)(=O)N(C)Cc3ccccc3)s2)c1`, the survival is 29% (inactive).

As for `CCCN1C2CCCC1CC(NC(=O)c1ccc(F)cc1)C2` (centres undefined), the survival was 108% (inactive).

In the case of `CCS(=O)(=O)N1CC(=O)N(c2cccc(C)c2C)C(C)(C(=O)NC2CCCCC2)C1` (centres undefined), the survival is 89% (inactive).

As to `CCCc1ccc(OC(C)c2nc(-c3ccc(-n4cccc4)cc3)no2)cc1` (centres undefined), the survival was 56% (inactive).

On to `Cc1nc2nc[nH]n2c(=O)c1NS(=O)(=O)c1ccc(Br)cc1`, for which the survival is 84% (inactive).

On to `Cc1ccc(-c2nnc(Nc3ccc(F)cc3)c3ccccc23)cc1S(=O)(=O)NC(C)C`, for which the survival was 81% (inactive).

Regarding `CC(C)c1ccc(Nc2c(-c3ccco3)nc3ccccn23)cc1`, the survival is 33% (inactive).

For the compound `Cc1ccc(CNC(=O)c2c(C)oc3ncnc(N4CCOCC4)c23)cc1`, the survival is -1% (active).

`Cc1cccc(-c2nc(CN3CCCC(C(=O)NCc4ccc(Cl)cc4)C3)c(C)o2)c1` (centres undefined): the survival is 2% (active).

For the compound `CN(C(=O)Cn1cc(S(=O)(=O)Cc2ccccc2Cl)c2ccccc21)c1ccccc1`, the survival is 146% (inactive).

In the case of `CCCCS(=O)(=O)c1oc(-c2ccc(F)cc2)nc1S(=O)(=O)c1ccccc1`, the survival is 7% (active).

`CCc1c(C)nc2cc(-c3ccccc3)[nH]n2c1=O`: the survival is 106% (inactive).

Consider `Cc1cccc(N(CC(=O)NC(C)c2ccccc2)S(=O)(=O)c2ccccc2)c1C` (centres undefined), for which the survival is 79% (inactive).

Consider `CC(=O)c1ccc(NC(=O)CC2Nc3cccc4cccc(c34)NC2=O)cc1` (centres undefined), for which the survival is 96% (inactive).

For `Cc1ccc(C2Nc3ccccc3-n3c(-c4ccccc4)c4c(=O)n(C)c(=O)n(C)c4c32)o1` (centres undefined), the survival is 74% (inactive).

Regarding `CCOc1ccc(-n2c(SCC(=O)N3CCOCC3)nc3c([nH]c4ccccc43)c2=O)cc1`, the survival is -3% (active).

In the case of `COc1ccc(CCNC(=O)C(=O)NCC(c2ccc3c(c2)OCO3)N2CCOCC2)cc1OC` (centres undefined), the survival is 73% (inactive).

Turning to `O=C(c1ccc2c(Cl)c3c(nc2c1)CCCC3)N1CCN(c2ccc(Cl)cc2)CC1`, the survival is 90% (inactive).

Turning to `Cc1ccc(C(=O)N2CCN(c3ccccc3)CC2)cc1NC(=O)c1nsc2ccccc12`, the survival is 73% (inactive).

Consider `COc1ccccc1N=C1SC(C(=O)Nc2ccccc2OC)CC(=O)N1C` (centres undefined), for which the survival was 73% (inactive).

Regarding `Cc1cccc(NC(=O)N2CCC(CN3CCc4ccccc4C3)CC2)c1C`, the survival is -4% (active).

As to `COc1cccc(N2CCN(C(=O)CN3CCSc4ccc(S(=O)(=O)N(C)C)cc43)CC2)c1`, the survival was 72% (inactive).

Regarding `Cc1ccc(-n2ncc3c(N4CCN(Cc5ccccc5)CC4)ncnc32)cc1`, the survival is 131% (inactive).

With `CCCN1CCN(CCCNC(=O)c2cc3c(=O)n(CC)c4ccccc4c3s2)CC1`, the survival is 85% (inactive).

On to `COC(=O)c1cc(S(=O)(=O)N2CCN(c3ccc(F)cc3)CC2)cn1C`, for which the survival is -6% (active).

Turning to `C#CCSc1nc(-c2ccccc2)cc(-c2ccccc2)c1C#N`, the survival is 70% (inactive).

For `O=C(CNc1ccccc1Cl)N/N=C1\CCCc2ccccc21`, the survival is 105% (inactive).

Regarding `Cc1ccc(C(=O)N2CCn3c4c(c5cc(C)ccc53)CCCC42)cc1` (centres undefined), the survival is -10% (active).

With `COc1ccccc1C(=O)Nc1sc(Nc2ccccc2)nc1C(N)=O`, the survival is 146% (inactive).

In the case of `CC(C)CCNc1ccc(-c2ccc(Cl)cc2)nn1`, the survival is 106% (inactive).

Turning to `CCOC(=O)c1c(-c2ccc(OC)cc2)oc2ccc(OCc3ccc(F)cc3F)cc12`, the survival was 42% (inactive).

For `COC(=O)c1ccc([C@@H]2Nc3c(OC)ccc(C)c3[C@@H]3C=CC[C@@H]32)cc1`, the survival was 77% (inactive).

As for `Cc1ccc(C)c(NC(=O)Cn2cnc3nc4c(cc3c2=O)CCCC4)c1`, the survival is 72% (inactive).

For `Cc1cc(Nc2cccc(C(F)(F)F)c2)nc2ccc(NC(=O)Cc3ccc(Cl)cc3)cc12`, the survival was 78% (inactive).

Consider `O=C(O)/C(=C/C(=O)c1ccccc1)Nc1ccccc1`, for which the survival is 100% (inactive).

For the compound `O=C1NC(=O)C(Nc2ccccc2Cl)S1` (centres undefined), the survival was 108% (inactive).

`Cc1ccc2oc(=O)n(CCNC(=O)Nc3ccccc3C)c2c1`: the survival was 119% (inactive).

On to `Cc1cccc(C)c1Nc1c(-c2ccccn2)nc2c(C)cccn12`, for which the survival is 77% (inactive).

As to `Cc1nn(C(=O)c2cccc(F)c2)c(C)c1S(=O)(=O)N1CCCCCC1`, the survival was 84% (inactive).

Consider `Cc1cccc(S(=O)(=O)c2cn(Cc3ccccc3)c3cc(N4CCCCC4)c(F)cc3c2=O)c1`, for which the survival is 99% (inactive).

For the compound `CCC(=O)C1=C(c2cccc([N+](=O)[O-])c2)N(C(=O)CC)n2c(nnc2C2CCCCC2)S1`, the survival is 63% (inactive).

In the case of `Cc1ccc(-n2nnnc2CNC(=O)c2ccc(F)cc2)cc1C`, the survival is 124% (inactive).

As to `Cc1ccc(N(C)C(=O)Cn2cc(S(=O)(=O)N3CCCC3)c(S(=O)(=O)N3CCCC3)c2)cc1`, the survival is 73% (inactive).

In the case of `CC1CCc2nc3ncn(Cc4cccc(F)c4)c(=O)c3cc2C1` (centres undefined), the survival is 66% (inactive).

As to `CSc1ncc(C(=O)NCc2ccccc2)c(-c2ccccc2)n1`, the survival is 10% (active).

In the case of `Cc1cc(C)n(-c2nc3ccccc3nc2Nc2ccc(C(C)C)cc2)n1`, the survival was 5% (active).

With `CCCN1C(=O)c2ccccc2CC1(C)C(=O)NC1CCCCC1` (centres undefined), the survival is 85% (inactive).
